# A selection: hits, their analogues and other compounds. The true share with any hit is near 7.5%.
# Luc counter = counter-screen: inhibitors of Kinase-Glo firefly luciferase; Q27757; Kinase-Glo luciferase, ATP luminescence, 8 min; Potency, µM (top dose mostly 38.3 µM), inactives show at the highest dose activity change, negative = inhibition, actives largely listed as inhibitors; actives 0.28% (n = 200,000); note: % is set by controls: 0 for no effect and ±100 for the full control effect; nearly all actives have a fitted effect of over 60% in size
#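 Inhibition of Kinase-Glo luciferase light generation was assessed at 10 uM ATP in pH 7.2 imidazole buffer, with luminescence measured after eight minutes at ambient temperature.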
# FLuc modulator = firefly luciferase modulation, counter-screen for miR-21 project. P08659. purified FLuc, Km substrates, luminescence inhibition. Potency, µM (titrated, usually from 57.5 µM), for inactives: at the top dose activity change, negative = inhibition, usual class: inhibitors. actives 6.9% (n = 360,000). AID 588342;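 note: plate controls were vehicle for no effect and reference inhibitor for full effect; nearly all actives have a fitted effect of over 55% in size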
# Target sequence (P08659 whole entry, looked up): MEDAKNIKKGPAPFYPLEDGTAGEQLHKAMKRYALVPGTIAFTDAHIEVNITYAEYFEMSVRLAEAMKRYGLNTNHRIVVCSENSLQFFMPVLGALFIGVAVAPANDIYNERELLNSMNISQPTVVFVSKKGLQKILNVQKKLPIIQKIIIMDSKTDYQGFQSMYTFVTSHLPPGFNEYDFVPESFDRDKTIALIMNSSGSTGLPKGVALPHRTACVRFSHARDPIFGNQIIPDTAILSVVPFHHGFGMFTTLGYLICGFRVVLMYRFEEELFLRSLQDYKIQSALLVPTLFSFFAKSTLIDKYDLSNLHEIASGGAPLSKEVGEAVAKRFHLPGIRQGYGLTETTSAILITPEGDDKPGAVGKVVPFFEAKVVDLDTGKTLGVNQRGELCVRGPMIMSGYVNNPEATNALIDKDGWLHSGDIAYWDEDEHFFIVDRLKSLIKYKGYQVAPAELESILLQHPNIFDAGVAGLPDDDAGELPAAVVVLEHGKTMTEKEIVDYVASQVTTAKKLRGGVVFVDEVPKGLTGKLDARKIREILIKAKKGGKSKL
#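 Biochemical qHTS of compounds, final roughly 60 µM downward over six points, against 10 nM purified firefly luciferase using Km concentrations of substrates (10 uM D-luciferin, 10 uM ATP) in Tris acetate pH 7.5 buffer; luminescence output.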
# NPC1 prom act = activators of NPC1 promoter; Huh7 NPC1 promoter luciferase reporter, 24 h; actives 2.4% (n = 320,000); Potency, µM (series often up to 9.22 µM), for inactives: at the highest dose activation, hits mostly activators; AID 485313; note: % of control where 0% means no effect; nearly all actives have a fitted effect of over 60% in size
#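 Luminescence from an NPC1 promoter-driven luciferase reporter in stably transfected Huh7 cells was measured after 24 h compound treatment at 37 °C, followed by 10 min ambient incubation with luciferase detection reagent.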
# ELG1 genotoxic = inducers of genotoxicity in HEK293T ELG1-luciferase cells | HEK293T ELG1-luciferase reporter, luminescence, 16 h | Potency, µM (doses to about 46 µM), inactives show top-dose activity change, positive = activation, usual class: activators | actives 1.3% (n = 330,000); note: % of control where 0% means no effect; nearly all actives have a fitted effect of over 60% in size
#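 Screening used a luciferase reporter fused to human ELG1 in HEK293T cells. Luminescence was read on a CCD plate imager after 16 hr exposure and 30 min ONE-Glo incubation.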
# Rab9 prom act = activates the Rab9 promoter | actives 2.8% (n = 320,000) | Potency, µM (titrated, usually from 9.22 µM), inactives show at the highest dose activation, negative = inhibition, usual class: activators | Huh7 Rab9 promoter-luciferase reporter, luminescence, 24 h; note: % of control where 0% means no effect; nearly all actives have a fitted effect of over 60% in size
#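 Huh7 cells stably carrying Rab9 promoter–luciferase reporter, plated 1500 cells/well, compound added after 2 h and incubated 24 h at 37 °C; luciferase luminescence then read after 10 min with detection reagent.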
# SMN2 splice up = SMN2 splice variant enhancement | HEK293 SMN2-luciferase splicing reporter, luminescence, 30-36 h | Potency, µM (titrated, usually from 46.1 µM), without a hit: top-dose activity change, positive = activation, actives largely listed as activators | actives 2.8% (n = 210,000) | AID 1458; note: % of control where 0% means no effect; nearly all actives have a fitted effect of over 55% in size
#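 HEK293 cells carry an SMN2 […]–luciferase reporter in which exon 7 inclusion puts luciferase in frame. Cells were plated 10-12 h before compound addition, then incubated 30-36 h at 37C. ONE-Glo luminescence was read; sodium butyrate at 4.5 mM final served as control.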
# * = called active by the depositor; ? = inconclusive; . = no result given. Calls come from the whole dose curve; as a rule, active = well fitted curve in the direction sought with a large enough effect; inconclusive = small, poorly fitted or top-dose-only effect, or another doubt; inactive = no such curve, though single readings can be large; an effect the other way counts as inactive or inconclusive. Potency is the fitted concentration of half-maximal effect.
SMILES,Luc counter,FLuc modulator,NPC1 prom act,ELG1 genotoxic,Rab9 prom act,SMN2 splice up
COc1ccc(C(=O)NC(=O)NC2(C(Cl)(Cl)Cl)OCCO2)cc1,-7.7%,0.953µM*,0.355µM*,0.651µM*,0.251µM*,2.24µM*
CC(=O)c1cccc(-c2csc(N3CCC(C(N)=O)CC3)n2)c1,.,16.9µM*,1.26µM*,13.9%,0.398µM*,.
CCSc1ncc(/C=N/Nc2ccc(Cl)cc2)n1C,0.3%,3.01µM*,1.58µM*,?,2.82µM*,20µM*
O=C(CSc1nc2ccccc2[nH]1)Nc1ccc(F)cc1,1.3%,-12.5%,-0.7%,-0.3%,-7.0%,-10.6%
Cc1ccc(NC(=O)c2ccc3c(c2)C(=O)N(CC2CCCO2)C3=O)cc1C (stereo unspecified),-0.3%,10.7µM*,-0.3%,2.4%,13.9%,.
Cc1c(CCC(=O)N[C@@H](CC(C)C)C(=O)O)c(=O)oc2cc3oc4c(c3cc12)CCCC4,.,16.9µM*,-2.5%,4.5%,-7.1%,.
COc1ccc(NC(=O)Nc2ccc3c(c2)CCC3)cc1,.,-13.2%,?,20.6µM*,?,.
CCOC(=O)C1=C(COC(=O)/C=C/c2cccc([N+](=O)[O-])c2)NC(=O)NC1C (stereo unspecified),.,9.8%,-0.5%,0.5%,-3.7%,.
CN(C)C(=O)c1ccc(COc2ccccc2Br)o1,-3.9%,19µM*,?,20.6µM*,?,8.91µM*
O=C(Oc1ccc2c(c1)OCC2=O)c1ccc(Cl)cc1,.,?,-5.5%,-0.3%,-0.3%,.
COc1ccc2oc(C(=O)NCCN3CCOCC3)c(C)c2c1OC,.,15.1µM*,2µM*,10.3µM*,2.24µM*,.
Cc1ccc2nc(-c3ccc(N4C(=NC(=O)CCC(=O)O)SC5CS(=O)(=O)CC54)cc3)sc2c1 (stereo unspecified),.,10.7µM*,?,?,4.47µM*,.
Nc1nn2cc(-c3ccc(Br)cc3)nc2c2ccccc12,.,1.69µM*,1.78µM*,?,2.24µM*,.
CCCCOc1ccc(C(=O)Nc2ccc3c(c2)CCCN3S(=O)(=O)c2ccc(C)cc2)cc1,.,-7.3%,.,.,.,.
O=C(N/N=C/C=C\c1ccccc1[N+](=O)[O-])c1cc(-c2ccccc2)nc2ccccc12,-7.1%,12µM*,1.7%,0.1%,-5.3%,0.0%
COc1ccc(-c2cn3nc(SCC(=O)Nc4ccc(C)c(Cl)c4)ccc3n2)cc1,.,2.69µM*,.,.,.,.
CCN(CC)c1ccc(C(=O)NCc2ccc3c(c2)CCN3C(=O)c2ccc(F)cc2)cc1,.,-15.6%,.,.,.,.
CCN1CCOC(=O)C1CC(=O)Nc1cc(Cl)ccc1OC (stereo unspecified),.,-5.5%,.,.,.,4.1%
COc1cccc(OC)c1C(=O)Nc1cccc(-c2nc3ccccc3[nH]2)c1,-6.4%,-2.1%,-2.2%,-1.1%,-2.0%,.
O=C(NCCOc1ccccc1)c1cc2ccccc2o1,-3.7%,5.36µM*,.,.,.,10µM*
CC(=O)Nc1sc2c(c1C(N)=O)CCC2,-0.3%,1.4%,1.5%,-3.0%,0.5%,2.7%
O=C(Nc1cccnc1)Nc1cccc([N+](=O)[O-])c1,.,-18.2%,10.6%,-8.5%,5.3%,.
CC1CCN(C(=O)c2[nH]cnc2C(=O)N[C@@H](C)c2ccccc2)CC1,.,2.2%,-5.2%,4.9%,4.1%,.
O=C(CCCCn1c(=O)c2ccccc2n(CC(=O)Nc2cccc(F)c2)c1=O)NCc1ccccc1Cl,.,-1.8%,.,.,.,4.3%
Cc1occc1C(=O)Nc1cccc(C(=O)NCc2ccccc2)c1,4.2%,0.7%,-1.5%,-3.5%,-7.9%,-7.7%
CCn1ccc2c(OCC(=O)Nc3ccc(C)c(Cl)c3)cccc2c1=O,.,-1.9%,.,.,.,.

# Compound activity deposited in PubChem BioAssay by National Center for Advancing Translational Sciences (NCATS).
